From PubChem BioAssay (NCATS) come the findings set out here.

A number with no mark means an inactive call. Records with an inconclusive call do not appear. Active and inactive are the calls of the source. The call rests on the fitted dose curve; in most records, active means well fitted curve in the direction sought with a large enough effect; inconclusive means small, poorly fitted or top-dose-only effect, or another doubt; inactive means no such curve, though single readings can be large; an effect the other way counts as inactive or inconclusive.

Experiment [1] has as its target Calcium and integrin-binding protein 1 (Homo sapiens) (UniProt Q99828). Put plainly: Primary qHTS for Identification of Calcium Integrin Binding Protein 1 (CIB1) Competitor (AID 1508620).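 Further: GST tagged CIB1 binding a fluorescein labelled alphaIIb integrin peptide tracer; top concentration of the series differs between compounds; on the % scale 0 is the no-effect control and ±100 the full control effect.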 The gist of the method:
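Fluorescence polarization competition: GST-tagged CIB1 (1 uM final) preincubated with compound 15 min at room temperature, then FITC-labelled alphaIIb peptide (100 nM final) added. After 15 min at room temperature, polarization read at Ex 480/Em 540.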
For orientation: Quantitative high-throughput screening tests each substance at several concentrations.

Experiment [2] has as its target Phospholipid hydroperoxide glutathione peroxidase GPX4 (Homo sapiens) (UniProt P36969). Put plainly: Primary qHTS Assay for Inhibitors of Recombinant Selenoprotein Glutathione Peroxidase 4 (GPX4) (AID 1845192). Further: nearly all actives have a fitted effect of over 65% in size. On activity change, negative = inhibition: on the % scale 0 is the no-effect control and ±100 the full control effect. Summed up: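 GR-coupled assay: recombinant GPX4 preincubated 30 min with compound at room temperature; final 200 nM GPX4, 1 mM GSH, 0.5 mM cumene hydroperoxide, 0.5 mM NADPH, 100 nM GR, 0.01% BSA, pH 7.5 Tris. NADPH fluorescence (340/450 nm) read at 0 and 15 min.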

Experiment [3] deals with Luciferin 4-monooxygenase (Photinus pyralis) (UniProt P08659). Put plainly: Primary firefly luciferase (FLuc) qHTS assay for identification of artifact compounds. (AID 1845220). Further: nearly all actives have a fitted effect of over 60% in size.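 On activity change, negative = inhibition: plate controls were DMSO vehicle for no effect and no enzyme for full effect.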 The settings on record: outcome: dose series up to 54.1 µM unless noted. Summed up:
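Enzymatic FLuc inhibition assay: compounds pre-exposed to luciferin/ATP (10 uM each) for 15 min, then purified P. pyralis enzyme at 10 nM added. Read-out: luminescence at 5 min.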

Experiment [4] in a line: Primary fluorescence-based thiol-reactive (MSTI) qHTS assay for identification of artifact compounds. (AID 1845221).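 Further: thiol-reactive compounds lower the probe fluorescence signal; nearly all actives have a fitted effect of over 65% in size.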 Summed up:
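Thiol-reactive compounds detected by quenching of 4 uM MSTI fluorescence (525/598 nm) after 1 h room-temperature dark incubation in PBS pH 7.4, 2% DMSO. qHTS titration; percent inhibition Hill-fitted against Acetyl-MSTI/MSTI controls.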

In another experiment the test system is HaCat. In words: Cytotoxic Profiling of Annotated Libraries Using Quantitative High-Throughput Screening (AID 1296008). Further: nearly all actives have a fitted effect of over 60% in size. The settings on record: Five cell lines viability, CellTiter-Glo ATP luminescence, 48-72 h; max response: stronger effect = lower value. Summed up:
(§1)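 Cells exposed to compounds for 48 or 72 hr at 37 degrees Celsius. Viability read as ATP-coupled luminescence with CellTiter-Glo after 10 min at room temperature.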
(In general: ATP-based viability assays read luminescence as a measure of living cells.)

The test system of the next experiment is C33A. Put plainly: Primary qHTS to identify gynecologic anti-cancer compounds using libraries of approved drugs and bioactive compounds (AID 1345084). Further: nearly all actives have a fitted effect of over 55% in size. Further: potency means the concentration at half of the fitted maximal effect. On activity change, negative = cytotoxicity: on the % scale 0 is the no-effect control and ±100 the full control effect. The settings on record: Gynecologic cancer cell panel viability, ATPlite luminescence, 48 h; series mostly up to 57.5 µM. Summed up:
(§2)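 Five-point cytotoxicity, 48 h drug exposure at 37 C, 5% CO2, on cells seeded 16 h beforehand. ATP content read by ATPlite luminescence.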

Another experiment concerns CASKI. The experiment is described as above. The settings on record: Gynecologic cancer cell panel viability, ATPlite luminescence, 48 h; series mostly up to 57.5 µM. The gist of the method: as §2
A further experiment concerns Es-2. The description is as above. The settings on record: Gynecologic cancer cell panel viability, ATPlite luminescence, 48 h; series mostly up to 57.5 µM. The gist of the method:
as §2

In a further experiment the test system is Hek293T. Described as above. The settings on record: Gynecologic cancer cell panel viability, ATPlite luminescence, 48 h, control line for the selectivity index; series mostly up to 57.5 µM. The gist of the method:
as §2

The next experiment concerns JEG-3. Described as above. The settings on record: Gynecologic cancer cell panel viability, ATPlite luminescence, 48 h; series mostly up to 57.5 µM. The gist of the method:
as §2

Another experiment has as its system PA-1. Described as above. The settings on record: Gynecologic cancer cell panel viability, ATPlite luminescence, 48 h; series mostly up to 57.5 µM. The gist of the method: as §2
In the next experiment the test system is Tov-21-G. The description is as above. The settings on record: Gynecologic cancer cell panel viability, ATPlite luminescence, 48 h; series mostly up to 57.5 µM. The gist of the method:
as §2

For another experiment, the system named is Tov112D. The experiment is described as above. The settings on record: Gynecologic cancer cell panel viability, ATPlite luminescence, 48 h; series mostly up to 57.5 µM. Summed up: as §2
Experiment [5] relates to Zika virus NS2B-NS3 protease (linked construct). Put plainly: Primary screen NINDS Rhodamine qHTS for Zika virus inhibitors (AID 1347160). Further: nearly all actives have a fitted effect of over 55% in size. The gist of the method:
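Purified linked NS2B-NS3 protease (NS2B hydrophilic domain joined to NS3 protease by flexible linker), 25 nM in 10 mM Tris-HCl pH 8.0, 0.01% Tween 20. Compounds titrated, 15 min preincubation at room temperature; 1.5 microM Rhodamine110 substrate, FITC fluorescence change over 15 min.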

Experiment [6] has as its target Glutathione peroxidase 1 (Homo sapiens) (UniProt P07203). Put plainly: Primary qHTS Assay for Inhibitors of Recombinant Selenoprotein Glutathione Peroxidase 1 (GPX1) (AID 1845191). Further: on the % scale 0 is the no-effect control and ±100 the full control effect; nearly all actives have a fitted effect of over 65% in size. Summed up: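 GR-coupled assay: compounds preincubated 30 min at room temperature with GPX1, then reaction started with CHP; final 10 nM GPX1, 1 mM GSH, 0.5 mM CHP, 0.5 mM NADPH, 100 nM GR, 0.01% BSA, pH 7.5 Tris buffer. NADPH fluorescence (340/450 nm) read at 0 and 15 min.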

Experiment [7] concerns Nanoluciferase (engineered Oplophorus gracilirostris luciferase). Put plainly: Primary Nanoluciferase (NLuc) qHTS assay for identification of artifact compounds. (AID 1845222).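 Further: NLuc secreted into diluted conditioned medium of S16 cells; 0% = DMSO and -100% = no enzyme.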 Summed up: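 S16 cell supernatant NLuc, 1:55; cpds qHTS; 15 min RT dark; Nano-Glo substrate 1:100, 5 min; luminescence; Hill fit of % inhibition.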
Experiment [8] can be described thus: Primary redox qHTS assay for identification of artifact compounds. (AID 1845223).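 Further: 0% = DMSO and 100% = reference compound.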 Summed up:
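Amplex Red (25 uM) and HRP (250 mU/mL) in HBSS, with compounds for 15 min, then 250 uM DTT for 30 min, room temperature, dark. Fluorescence 525/598 nm read; normalized to DMSO and 10 uM DA3003; Hill fit.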

The next experiment concerns NIH3T3. In words: Cytotoxic Profiling of Annotated Libraries Using Quantitative High-Throughput Screening (AID 1296008). Further: nearly all actives have a fitted effect of over 60% in size. The settings on record: Five cell lines viability, CellTiter-Glo ATP luminescence, 48-72 h; max response: stronger effect = lower value. Summed up:
as §1

Another experiment deals with CAOV3. Put plainly: Primary qHTS to identify gynecologic anti-cancer compounds using libraries of approved drugs and bioactive compounds (AID 1345084). Further: nearly all actives have a fitted effect of over 55% in size. Further: potency means the concentration at half of the fitted maximal effect. On activity change, negative = cytotoxicity: on the % scale 0 is the no-effect control and ±100 the full control effect. The settings on record: Gynecologic cancer cell panel viability, ATPlite luminescence, 48 h; series mostly up to 57.5 µM. Summed up:
as §2

The next experiment relates to OV90. The experiment is described as above. The settings on record: Gynecologic cancer cell panel viability, ATPlite luminescence, 48 h; series mostly up to 57.5 µM. Summed up:
as §2

Chain of Phospholipid hydroperoxide glutathione peroxidase GPX4 (Homo sapiens) (P36969 whole entry, looked up): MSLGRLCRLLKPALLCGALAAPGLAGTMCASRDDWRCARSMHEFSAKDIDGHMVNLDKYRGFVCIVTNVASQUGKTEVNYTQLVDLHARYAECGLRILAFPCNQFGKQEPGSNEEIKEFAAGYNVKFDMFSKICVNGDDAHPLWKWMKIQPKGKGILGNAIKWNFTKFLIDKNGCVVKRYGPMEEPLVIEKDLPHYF
Chain of Glutathione peroxidase 1 (Homo sapiens) (P07203 whole entry, looked up): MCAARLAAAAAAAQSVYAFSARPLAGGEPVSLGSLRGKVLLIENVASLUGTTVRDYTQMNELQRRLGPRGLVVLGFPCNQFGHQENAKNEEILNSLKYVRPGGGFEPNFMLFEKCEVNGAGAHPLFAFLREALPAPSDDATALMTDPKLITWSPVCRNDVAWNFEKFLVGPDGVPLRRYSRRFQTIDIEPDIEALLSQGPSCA
Chain of Calcium and integrin-binding protein 1 (Homo sapiens) (Q99828 whole entry, looked up): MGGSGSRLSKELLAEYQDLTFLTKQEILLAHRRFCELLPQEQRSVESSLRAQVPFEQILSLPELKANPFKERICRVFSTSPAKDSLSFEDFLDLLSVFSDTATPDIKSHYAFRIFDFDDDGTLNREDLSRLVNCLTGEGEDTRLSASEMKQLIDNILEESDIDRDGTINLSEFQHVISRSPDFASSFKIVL

On to `CC(C)OC(=O)c1ccnc2cc(C(OCCN3CCCCC3)c3ccccc3Cl)sc12` (configuration not stated), for which the Potency result (in [1]; in experiment [2]; in [4]; in the experiment on C33A; with CASKI; with Es-2) was “inactive” throughout. The Potency entry in the experiment on Hek293T, with JEG-3, with PA-1, in the experiment on Tov-21-G and in the experiment with Tov112D was “inactive” throughout. For the same compound, the outcome (in experiment [3]; in the experiment on HaCat) was inactive.
As to `CC(=O)O[C@H]1C(=O)[C@]2(C)C(O)C[C@H]3OC[C@@]3(OC(C)=O)[C@H]2[C@H](OC(=O)c2ccccc2)[C@]2(O)C[C@H](O)C(C)=C1C2(C)C` (some centres not stated), the Potency result in experiment [5], in experiment [1], in experiment [6], in [2], in experiment [7] and in experiment [8] was “inactive” throughout. In addition, the Potency result with C33A, with CAOV3, in the experiment on Es-2, with Hek293T, with JEG-3 and in the experiment on OV90 was “inactive” each time. In addition, the Potency entry with PA-1, in the experiment on Tov-21-G and in the experiment on Tov112D was “inactive” throughout. Besides, in experiment [3], the call was inactive. The max response was -29.4% with HaCat and -3.65% in the experiment on NIH3T3.
For `C/C=C(\C)C(=O)O[C@@H]1[C@@H](C)[C@]2(O)C3C=C(C)C(=O)[C@@]3(O)CC(CO)=C[C@H]2C2C(C)(C)[C@@]21OC(=O)C(C)CC` (some centres not stated), the Potency entry in experiment [5], in experiment [1], in [6], in experiment [2], in [4] and in [7] was “inactive” each time. For the same compound, the Potency result (in experiment [8]; with C33A; with CAOV3; with CASKI; with Hek293T; in the experiment on OV90) was “inactive” in each case. Also, the Potency entry with Tov-21-G and with Tov112D was “inactive” each time. Also, the compound was classed as inactive (in [3]; in the experiment with HaCat; in the experiment with NIH3T3).
With `CN(CC[C@H](N)CC(=O)N[C@H]1C=C[C@@H](n2ccc(N)nc2=O)O[C@@H]1C(=O)O)C(=N)N`, the activity change, negative = inhibition in experiment [5] was 10.8% [at 10.7 µM]. Moreover, the Potency result in [1] is “inactive”. For the same compound, the values for the activity, negative = inhibition in experiment [6] and in experiment [7] were -3.97% [at 9.52 µM] and 0% [at 11.6 µM], respectively. Moreover, the outcome in [2] was “inactive [at 9.73 µM]”; in experiment [3], “inactive [at 11.6 µM]”. The activity change, negative = thiol reactive in [4] was -6.62% [at 11.5 µM]. In addition, the call in the experiment on HaCat was inactive. Further, the activity change, negative = cytotoxicity with C33A is 6.23% [at 11.6 µM]; in the experiment on CAOV3, 8.99% [at 11.6 µM]; in the experiment on CASKI, 4.22% [at 11.6 µM]; in the experiment with Es-2 it was -2.42% [at 11.6 µM]; in the experiment on Hek293T, 1.23% [at 11.6 µM]; in the experiment on JEG-3 it was 12.8% [at 11.6 µM]. Moreover, the activity change, negative = cytotoxicity was -7.37% [at 11.6 µM] in the experiment on OV90, 5.22% [at 11.6 µM] with PA-1, 2.99% [at 11.6 µM] in the experiment on Tov-21-G and 1.2% [at 11.6 µM] in the experiment with Tov112D.
As for `COc1ccc(CC2C(=O)NC(C)C(=O)N(C)C3Cc4ccc(cc4)Oc4cc(ccc4OC4OC(CO)C(O)C(O)C4O)CC(C(=O)NC(C)C(=O)NC(CCC(=O)O)C(=O)N2C)N(C)C3=O)cc1` (configuration not stated), the Potency result in experiment [5], in [1] and in experiment [2] was “inactive” throughout. Further, in [3], the activity change, negative = inhibition is -19.1% [at 11.6 µM]. Further, in experiment [4], the activity change, negative = thiol reactive was -0.882% [at 11.5 µM]. Besides, the activity, negative = inhibition in experiment [7] was -15.7% [at 11.6 µM]. Also, the outcome with HaCat was inactive. Moreover, the values for the activity change, negative = cytotoxicity in the experiment on CASKI, in the experiment with JEG-3 and in the experiment with OV90 were -30.7% [at 11.6 µM], -7.62% [at 11.6 µM] and -30.8% [at 11.6 µM], respectively. The Potency with PA-1 is 7.08 µM (active).
